Source: PubChem BioAssay AID485314 (National Center for Advancing Translational Sciences (NCATS), 2010)
Where “and” joins values, the source holds several entries; their conditions need not be identical. Equal entries are not always repeated. In all, about 340,000 compounds went through this assay and about 4,500 (1.3%) were called active. Not shown: some 5% with an inconclusive outcome. Calls follow the shape of the dose curve; as a rule, active = well fitted inhibition curve with a large enough effect; inconclusive = small, poorly fitted or top-dose-only effect, or another doubt; inactive = no such curve, though single readings can be large or run the other way. Only a selection was taken, and actives are over-represented in it overall.

molecular target: DNA polymerase beta (Homo sapiens) (UniProt P06746); test: qHTS Assay for Inhibitors of DNA Polymerase Beta; conditions: Pol beta primer extension/strand displacement, fluorescence kinetic; series mostly up to 114 µM; activity change, negative = inhibition: at the top concentration
How it was run: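 Curves were derived by four-parameter Hill fits of normalized qHTS data. The kinetic fluorescent primer-extension read was taken at 0 and 10 min after 50 nM substrate, following a 15 min room-temperature preincubation of 10 nM enzyme with compounds.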
% is scaled to controls: 0 for no effect and ±100 for the full control effect; potency is read from the fitted curve at half-maximal effect.

Structure (SMILES)	activity change, negative = inhibition	Potency
CCOCCn1c(-c2ccccc2)nc2ccccc21	-5.52% (inactive)	
Cc1ccc(/C=C2\SC(=S)N(CCC(=O)Nc3ccc(O)cc3)C2=O)cc1	2.43% (inactive)	
O=C(N/N=C/c1ccco1)c1ccc(C(=O)N/N=C/c2ccco2)o1		17.8 µM (active)
CCOc1cccc(NC(=O)CSc2ncc(-c3ccc(Cl)cc3)[nH]2)c1	-0.737% (inactive)	
NC(=O)CCN1CCN(S(=O)(=O)/C=C/c2ccccc2)CC1	17.7% (inactive)	
COc1ccc(OCC(=O)Nc2ccc(NC(=O)c3ccco3)c(C)c2)cc1	4.19% (inactive)	
O=C(Nc1ccc(S(=O)(=O)Nc2nccs2)cc1)c1cc(=O)[nH]c2ccccc12	14.3% (inactive)	
COCCCNc1nc2c(-c3cccc(C(F)(F)F)c3)nnn2c2ccccc12	-25.9% (inactive)	
Cc1cccc(C(=O)NCCc2nc3ccccc3n2Cc2ccccc2Cl)c1	6.4% (inactive)	
Cc1ccccc1N1CC(C(=O)Nc2nnc(SCCC3OCCO3)s2)CC1=O (stereo not drawn)		14.1 µM (active)
Cc1ccc(NC(=O)c2ccc3[nH]c(C)cc(=O)c3c2)c(C)c1	-25% (inactive)	
COc1ccccc1-c1ccnc2[nH]n(-c3ccccc3)c(=O)c12	-9.8% (inactive)	
COc1cccc(/C=N/NC(=O)c2[nH]nc3c2CCc2ccccc2-3)c1O		8.91 µM (active)
C=CCn1c(CSc2nc3ccccc3s2)nnc1SCC(=O)NCc1ccco1		39.8 µM (active)
Cc1nnc(SCC(=O)NC2CCCC2)s1	2.1% (inactive)	
COc1ccc(NS(=O)(=O)c2cc3c4c(c2)CC(=O)N4CCC3)cc1Cl	1.58% (inactive)	
CCOc1ccccc1/C=c1\sc2nc(-c3ccco3)nn2c1=O		11.2 µM (active)
CCOC(=O)C(Cc1ccccc1)NC(=O)CCC(=O)c1ccc(OC)cc1 (stereo not drawn)	4.15% (inactive)	
COc1ccc(C)cc1NC(=O)CNCc1cccs1	2.69% (inactive)	
Cc1ccccc1OCCOc1ccc([N+](=O)[O-])cc1/C=N/n1cnnc1	2.22% (inactive)	
CCCn1c(NCc2ccc(N(CC)CC)cc2)nc2ccccc21	-0.488% (inactive)	

Structure (SMILES)	activity change, negative = inhibition	Potency
CC(C)c1ccc2c(c1)c(SC(C)(C)C)c(CC(C)(C)C(=O)O)n2Cc1ccc(Cl)cc1		50.1 µM (active) and 31.6 µM (active)
CCCN(CCC)C(=O)C1CCCN(c2ncnc3c2nc2n3CCCCC2)C1 (stereo not drawn)	14.9% (inactive)	
Nc1nnnn1CC(=O)N/N=C/c1ccc(-c2cccc(Cl)c2)o1	-21.2% (inactive)	
O=C(CC(c1ccccc1)c1cc(Cl)ccc1O)NCCN1CCOCC1 (stereo not drawn)	4.17% (inactive)	
CCCN1C(=O)C(O)(CC(=O)c2ccc(CC)cc2)c2cc(Br)ccc21 (stereo not drawn)	-2.24% (inactive)	
CC1=C(c2ccc(C)cc2)S(=O)(=O)NC1=NCCCN1CCN(c2cc(C)ccc2C)CC1	0.366% (inactive)	
CCc1cccc(C)c1Nc1c(-c2ccc(N(C)C)cc2)nc2ncccn12	-0.565% (inactive)	
c1ccc(-c2cc(-c3nnc4sc(-c5ccccn5)nn34)[nH]n2)cc1		39.8 µM (active)
CCc1nc2ccccc2n(CCOCCOCCn2c(=O)c(CC)nc3ccccc32)c1=O		35.5 µM (active)
CCN(CC)S(=O)(=O)c1nnc(NC(=O)COc2ccccc2Cl)s1	-0.683% (inactive)	
CCOC(=O)c1ccc(NC(=O)CNC(=O)c2ccco2)cc1		56.2 µM (active)
CCc1cccc(NC(=O)CN(C)S(=O)(=O)c2ccc3[nH]c4c(c3c2)CCCC4)c1	0.243% (inactive)	
Oc1ccc(-c2nc3ccc(Cl)cn3c2Nc2ccc3c(c2)OCO3)cc1	-2.41% (inactive)	
Cc1ccn2c(Nc3ccc4c(c3)OCCO4)c(-c3ccc(C)s3)nc2c1	24.2% (inactive)	
CCc1ccc(N(CC)C(=O)CCn2cnc3onc(-c4ccc(F)cc4)c3c2=O)cc1	11.9% (inactive)	
Cc1ccccc1C(=O)Nc1nnc(S(=O)(=O)N(C)c2ccc(Cl)cc2)s1	7.24% (inactive)	
Fc1ccc(Nc2nc(SCc3ccccc3Cl)nc3ccccc23)cc1	4.9% (inactive)	
CCOC(=O)CCc1c(C)c2ccc(OCc3nn[nH]n3)c(C)c2oc1=O	13.4% (inactive)	
C=CCOC(=O)C1=C[C@@H](c2ccccc2)C[C@@H](OCc2ccc(CO)cc2)O1	-3.45% (inactive)	
Cc1cccc(N2CCN(S(=O)(=O)c3ccc4[nH]c(=O)c(=O)[nH]c4c3)CC2C)c1 (stereo not drawn)		25.1 µM (active)
Cc1ccc(NC(=O)c2nc(S(=O)(=O)Cc3cccc(C)c3)ncc2Cl)cc1	16.3% (inactive)	

Structure (SMILES)	activity change, negative = inhibition	Potency
COc1ccc(OC)c(CNC(=O)CN2C(=O)CCn3nc(-c4cn(C)c5ccccc45)cc32)c1	-1.15% (inactive)	
CCOC(=O)C(Cc1ccc(N)cc1)N1C(=O)c2ccccc2C1=O (stereo not drawn)	-23.2% (inactive)	
Clc1cccc(-c2nc3nc4ccccc4nc3n2Cc2ccco2)c1	-2.15% (inactive)	
Nc1nc(NCC(=O)O)nc(N2CCCCCC2)c1[N+](=O)[O-]	13.4% (inactive)	
Cc1ccc(S(=O)(=O)N2CCCc3cc(NS(=O)(=O)c4cc(C)ccc4C)ccc32)cc1	8.08% (inactive)	
O=C(Cc1ccc(S(=O)(=O)N2CCOCC2)s1)NCCC(c1ccccc1)c1ccccc1		22.4 µM (active)
Cc1ccccc1NC(=O)CN1C(=O)C(C)(C)c2ccccc21	-11% (inactive)	
Cc1ccc2nc(-c3ccccn3)cc(C(=O)Nc3ccc4c(c3)OCO4)c2c1	-4.44% (inactive)	
CCc1cccc(C)c1NC(=O)CSc1nnc(-c2ccco2)n1N	0.0582% (inactive)	
CCC(C)(C)n1nnnc1C(c1ccc(OC)c(OC)c1)N1CCN(C(=O)c2ccco2)CC1 (stereo not drawn)	-7.42% (inactive)	
Cc1ccc2nc(COc3ccccc3NC(=O)Nc3ccc(F)c(Cl)c3)cc(=O)n2c1	2.36% (inactive)	
CCOc1ccccc1C(=O)NCc1ccc2c(c1)CCN2C(=O)c1ccc(F)cc1	7.58% (inactive)	
Cc1ccc(OCC(=O)NCCCNC(=O)c2ccco2)cc1C	17.8% (inactive)	
Cc1cccc(NC(=O)CN(c2ccc(C(C)C)cc2)S(=O)(=O)c2c(C)nn(C)c2C)c1C	36.1% (inactive)	
COc1ccc(/C=N\NC(=O)c2sc(N)nc2C)cc1OC		17.8 µM (active)
O=C(NCCc1csc(-c2ccc(C(F)(F)F)cc2)n1)C(=O)Nc1ccc(F)c(Cl)c1	9.52% (inactive)	
Cc1cc(NC(=O)CSc2nc3cc(Cl)ccc3c(=O)n2Cc2ccco2)no1	-0.389% (inactive)	
COc1ccc(NC(=S)NCc2cccs2)c(OC)c1	0.939% (inactive)	
CCS(=O)(=O)C1=NSC2=NC(=O)/C(=C\c3cc(C)n(-c4cccc(OC)c4)c3C)C(=N)N21	-1.06% (inactive)	
Cc1cc(/C=C2/SC(=O)N(CC(=O)N3CCCC3)C2=O)c(C)n1C	10.2% (inactive)	
CC(C)(C)c1ccc(C(=O)NCC(c2ccc(Cl)cc2)N2CCOCC2)cc1 (stereo not drawn)	-0.477% (inactive)	
